# Shown are actives, neighbours in structure and some others; about 4.7% of the full set was active somewhere.
# proKLK7 act – proKLK7 (human) activation, primary screen; 370,000 compounds, 0.9% hits; activation, % at 7 µM; AID 652039; P49862; purified proKLK7, EDANS-DABCYL substrate fluorescence; 100% is mature enzyme control, 0% vehicle;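 active means activation above the mean of all tested compounds plus 3 SD, computed per campaign excluding outliers beyond control limits, cut at about 13% in these data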
# Pemphigus Ab inh – blocks pemphigus antibody binding to human desmoglein-3. DSG3-coupled beads, scFv-anti-DSG3-GFP binding, flow cytometry; active compounds read low. P32926. binding (percent of control), % at 10 µM. 310,000 compounds, 0.48% hits;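 active means binding more than 3 SD below its plate's average and above zero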;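 further: hits lower antibody fragment binding to DSG3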
# MPTP inh – inhibitors of mitochondrial permeability transition pore. isolated mouse mitochondria, Ca2+ swelling absorbance, 30 min. AID 602449. 360,000 compounds, 1.4% hits. inhibition, % at 10 µM;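 active means inhibition of 50% or more, scaled per plate between neutral and stimulator controls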;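 further: 0% = DMSO wells given calcium and 100% = 1 mM EGTA wells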
# ADAM17 inh – inhibitors of human ADAM17; 370,000 compounds, 0.83% hits; P78536; inhibition, % at 6.95 µM; recombinant ADAM17, EDANS/DABCYL FRET peptide cleavage;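 active means inhibition above the mean of compounds lying between control limits plus 3 SD, set per campaign, cut at about 8.5% in these data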;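 further: 0% = DMSO-only wells as the low control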
# Target sequence (P78536 215-824 limits assumed): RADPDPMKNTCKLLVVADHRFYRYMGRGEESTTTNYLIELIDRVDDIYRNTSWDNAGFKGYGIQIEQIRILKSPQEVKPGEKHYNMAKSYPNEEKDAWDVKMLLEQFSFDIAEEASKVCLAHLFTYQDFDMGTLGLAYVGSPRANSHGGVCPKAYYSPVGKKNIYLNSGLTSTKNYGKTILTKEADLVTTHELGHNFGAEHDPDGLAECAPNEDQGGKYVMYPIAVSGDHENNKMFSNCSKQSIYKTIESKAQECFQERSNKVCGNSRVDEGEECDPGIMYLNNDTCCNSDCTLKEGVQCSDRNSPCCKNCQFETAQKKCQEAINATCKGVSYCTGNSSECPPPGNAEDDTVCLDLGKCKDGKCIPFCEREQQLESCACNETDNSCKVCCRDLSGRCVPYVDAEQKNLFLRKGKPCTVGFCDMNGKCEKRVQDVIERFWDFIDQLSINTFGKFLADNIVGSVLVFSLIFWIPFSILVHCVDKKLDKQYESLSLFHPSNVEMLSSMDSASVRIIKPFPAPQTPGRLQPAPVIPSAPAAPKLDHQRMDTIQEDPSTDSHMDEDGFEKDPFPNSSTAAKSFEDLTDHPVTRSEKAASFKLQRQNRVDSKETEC
# ADAM10 inh – inhibitors of human ADAM10; O14672; recombinant ADAM10, EDANS/DABCYL FRET peptide cleavage, 3 h; inhibition, % at 7 µM; 370,000 compounds, 0.62% hits;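 active means inhibition above a per-campaign cutoff equal to the mean of compounds falling between control-based bounds plus 3 SD, cut at about 20% in these data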;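 further: 0% = DMSO wells while the 100% control is not disclosed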
# rCAG RNA binder – molecules binding r(CAG) RNA repeats; r(CAG) RNA repeat, TO-PRO-1 dye displacement fluorescence; inhibition, % at 3 µM; 370,000 compounds, 1.3% hits;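 active means inhibition above the plate cutoff, the mean of all test compounds on that plate plus 3 SD, cut at about 35% in these data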;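 further: 0% = DMSO alone and 100% = 100 µM mitoxantrone as full dye displacement; higher means more dye released from RNA so lower well fluorescence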
# KLK7 act conf – confirmation of human kallikrein-7 zymogen activators | shares compounds with proKLK7 act | purified proKLK7, EDANS-DABCYL substrate fluorescence; scaled: vehicle 0, mature enzyme 100 | activation, % at 7 µM | 3,200 compounds, 68% hits | AID 686949;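 active means activation, as change over the incubation, above the mean of all tested compounds plus 3 SD, cut at about 13% in these data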
# EDANS-DABCYL int – optically interferes with EDANS-DABCYL signal, flagging KLK7 hits; shares compounds with proKLK7 act; AID 686952; activation, % at 7 µM; EDANS-DABCYL substrate fluorescence interference, no enzyme, 4 h; solvent 0%, active enzyme control 100%; 3,200 compounds, 80% hits;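 active means activation above the all-compound mean plus 3 SD, ignoring values outside control-based bounds, cut at about 4.8% in these data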;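 further: value is the 4 h activation minus the activation read at time zero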
# EDANS interf – EDANS fluorescence interference in dose response, no enzyme; shares compounds with proKLK7 act; EDANS-DABCYL peptide fluorescence interference; EC50, µM; 250 compounds, 20% hits;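 active means compounds that raise the fluorescence signal in this interference counterscreen, with EC50 at or below 10 µM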;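 further: intact quenched peptide substrate alone read at 355 nm excitation and 520 nm emission; signal is fluorescence gain from T0 to T4 after four hours at room temperature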
# An asterisk follows results filed as active; i = inactive; ? = inconclusive; · = no result given.
SMILES,proKLK7 act,Pemphigus Ab inh,MPTP inh,ADAM17 inh,ADAM10 inh,rCAG RNA binder,KLK7 act conf,EDANS-DABCYL int,others
CN1C(=O)c2cccc3c(S(=O)(=O)NCc4ccco4)ccc1c23,21.4*,101.8,1.3,-235.0,i,3.7,14.3*,14.1*,
O=C1c2ccccc2NC(c2cccnc2)N1c1ccccc1F (centres undefined),22.8*,95.2,0.3,-376.9,i,-1.9,40.1*,31.7*,
COc1ccc(Nc2nc(OC)nc(OC)n2)cc1,0.2,94.9,-1.9,-1.3,-0.7,-0.9,·,·,
COc1ccc([N+](=O)[O-])cc1NC(=S)NC(C)=O,0.1,100.8,-0.7,-9.3,-12.5,-0.4,·,·,
CCC[C@@H](CN[C@@H](CNC)C(C)C)NCCCCc1ccccc1,0.7,99.6,1.0,-3.6,-1.6,-2.7,·,·,
O=C(CC(SCc1ccco1)c1ccc(O)cc1)c1cccs1 (centres undefined),25.1*,104.7,39.6,-3.0,-5.9,-1.0,15.7*,14.1*,
COc1ccc(C(=O)Nc2ccc(NC(=O)c3ccco3)cc2)cc1,7.6,119.7,0.3,-0.1,4.4,0.5,·,·,
CC(CC(=O)Nc1ccc2c(c1)c(=O)n(C)n2Cc1ccc(F)cc1)C(F)(F)F (centres undefined),15.5*,·,-0.9,i,i,-0.6,-7.7,-10.8,
O=C(NC(=S)NCc1ccccc1)c1ccccc1F,0.2,104.9,0.1,-3.2,-8.9,-6.0,·,·,
CC[C@]12c3[nH]c4cc(-c5ccco5)ccc4c3CCN1C(=O)[C@@H](CC(=O)NCCC1=CCCCC1)C[C@@H]2C(=O)N1CCN(C(=O)C2CC2)CC1,30.3*,103.3,0.2,-150.4,-478.3,11.8,13.6*,17.0*,
Brc1ccc(C2C3=C(Nc4ncnn42)c2ccccc2OC3c2ccncc2)cc1 (centres undefined),-19.6,105.2,1.9,-78.4,-308.2,2.2,·,·,
CN1CCCCC(NC(=O)c2ccccn2)C1=O (centres undefined),0.0,·,·,-2.1,-2.8,1.9,·,·,
O=c1c2ccccc2oc2ccc(NCCCN3CCOCC3)cc12,0.0,101.5,-1.7,0.5,-12.6,-0.9,·,·,
O=C1NC(C2CC3C=CC2C3)Nc2ccccc21 (centres undefined),23.5*,100.5,-0.3,-276.3,i,2.8,25.1*,21.1*,EDANS interf=>69.4
Cc1ccc(S(=O)(=O)N2CCN(c3ncccn3)CC2)cc1C,-0.1,123.0,0.2,0.6,1.6,-4.3,·,·,
CCOc1ccc(-n2c(C)cc(C(=O)NS(=O)(=O)c3ccc(C)cc3)c2C)cc1,-0.1,100.3,2.0,-3.6,-12.1,-0.6,·,·,
COc1ccc(Cl)cc1NC(=S)NNC(=O)c1cccnc1,-0.7,97.0,0.7,5.0,18.1,27.1,·,·,
Cc1nn(-c2ccccc2)c(C)c1/C=N/NC(=O)c1cc(-c2ccccc2)n[nH]1,0.2,106.1,-0.2,0.1,-0.5,-0.8,·,·,
c1ccc2c(c1)NC1(CCCCCC1)n1c-2nc2ccccc21,51.7*,96.5,1.2,i,i,1.9,2.5,3.4,
Cn1c2ccccc2c(=O)c2cc(NCCCN3CCOCC3)ccc21,75.0*,103.8,1.0,i,i,4.7,69.6*,76.4*,
Cc1ccc(C(=O)/C=C/Nc2ccc(S(=O)(=O)Nc3cc(C)nc(C)n3)cc2)cc1,29.6*,97.1,-1.2,-6.2,-40.7,15.7,148.4*,118.9*,
CCC(c1nnnn1Cc1ccc(F)cc1)N(CCCO)Cc1cc2cc3c(cc2[nH]c1=O)OCO3 (centres undefined),25.5*,108.7,0.5,-170.0,i,-5.1,0.3,0.8,
Brc1ccc(-c2cn3cccnc3n2)cc1,23.9*,?,0.3,-466.0,i,3.1,23.0*,26.9*,
FC(F)(F)c1ccccc1CN1CCCC(N2CCN(c3ccccc3)CC2)C1 (centres undefined),-0.4,89.8,1.7,-1.0,-2.8,-9.6,·,·,

# High-throughput results deposited in PubChem BioAssay by several laboratories.
